PubChem BioAssay (EPA / NIEHS)
Where “and” joins values, the source holds several entries; their conditions need not be identical. Equal values may be shown once. Where a structure was tested more than once in an assay, its records may differ in their call. Calls of active or inactive are those of the source. The calls were made as follows: active = hit-call score of the fitted dose curve at least 0.9, where 1 is the maximum; inactive = score below 0.9.

Key:
[1] = molecular target: Transcription factor E2F1 (Homo sapiens) (UniProt Q01094); experiment: ATG_E2F_CIS: Attagene CIS-FACTORIAL HepG2 Assay for human E2F Transcription Factor 1 (AID 2282935); conditions: HepG2 Attagene cis-reporter, E2F reporter RNA transcripts; actives raise or lower the signal
Method in brief: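 In this cis-factorial format, endogenous factor activity drives transfected reporters in HepG2; transcripts collected at 24 h are quantified by fluorescence after RT-PCR and capillary separation.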

[2] = ATG_E_Box_CIS: Attagene CIS-FACTORIAL HepG2 Assay for human Enhancer Box (E-box) (AID 2282936); conditions: HepG2 E-box cis-reporter transcription, actives raise or lower the signal
Method in brief: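 Measured 24 h post-dosing in HepG2 cells transfected with multiple cis-regulated reporter units, signal being reporter mRNA induction detected by fluorescent RT-PCR with capillary electrophoresis; gain or loss fitted against DMSO.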

[3] = ATG_M_61_CIS: Attagene CIS-FACTORIAL HepG2 Assay for M61 Transcription Factor (Internal Marker) (AID 2282937); conditions: HepG2 Attagene CIS-FACTORIAL M61 internal marker reporter; actives raise or lower the signal
Method in brief: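 Human liver HepG2, transient MRTU transfection (cis promoter elements), 24 h compound. Total RNA → oligo(dT) RT → PCR → FAM label → HpaI → CE. Internal background marker; bidirectional fitting, DMSO = baseline.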

[4] = ATG_EGR_CIS: Attagene CIS-FACTORIAL HepG2 Assay for human Early Growth Response 1 (EGR1) (AID 2282938); conditions: HepG2 Attagene CIS-FACTORIAL EGR reporter mRNA; actives raise or lower the signal
Method in brief: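 Transient transfection of human HepG2 with multiple cis-regulated reporter units, chemical exposure 24 h, total RNA isolated. Reverse transcription, PCR, fluorescent labelling and capillary electrophoresis quantify reporter transcripts; activity fitted bidirectionally against DMSO.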

[5] = ATG_ERE_CIS: Attagene CIS-FACTORIAL HepG2 Assay for Estrogen Response Element (ERE) (AID 2282940); conditions: HepG2 ERE cis-reporter, Attagene RNA transcript; actives raise or lower the signal
Method in brief: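 After a 24 h chemical treatment, RNA from reporter-transfected HepG2 cells is reverse-transcribed, PCR-amplified and fluorescently labelled. Fragments separated by capillary electrophoresis give reporter signal; DMSO serves as negative control.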

[6] = ATG_Ets_CIS: Attagene CIS-FACTORIAL HepG2 Assay for human Erythroblast Transformation Specific (ETS) (AID 2282941); conditions: HepG2 ETS cis-reporter transcription, actives raise or lower the signal
Method in brief: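 Cis-regulated reporter mRNA induction in HepG2 (transient transfection), 24 h exposure, RT-PCR plus capillary electrophoresis detection; DMSO serves as negative control and baseline.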

[7] = molecular target: Hepatocyte nuclear factor 3-beta (Homo sapiens) (UniProt Q9Y261); experiment: ATG_FoxA2_CIS: Attagene CIS-FACTORIAL HepG2 Assay for human Forkhead box A2 (FOXA2) (AID 2282942); conditions: HepG2 cis-reporter transcription factor activity, 24 h; actives raise or lower the signal
Method in brief: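 Transient MRTU transfection of HepG2 liver cells; 24 h treatment; total RNA → oligo(dT) RT → PCR → FAM primer extension → HpaI cut → CE. Bidirectional fit vs DMSO.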

[8] = ATG_FoxO_CIS: Attagene CIS-FACTORIAL HepG2 Assay for human Forkhead box O (FoxO) (AID 2282943); conditions: HepG2 Attagene cis-reporter, FoxO element, mRNA; actives raise or lower the signal
Method in brief: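 24 h chemical exposure, HepG2 with transient cis-MRTU transfection. RNA extraction, oligo(dT) RT, reporter-specific PCR, primer-extension labelling, HpaI digestion, CE fragment analysis; bidirectional fit, DMSO baseline.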

[9] = ATG_GATA_CIS: Attagene CIS-FACTORIAL HepG2 Assay for human GATA Binding Protein (AID 2282944); conditions: HepG2 GATA cis-element reporter, Attagene multiplex mRNA; actives raise or lower the signal
Method in brief: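 Cells: HepG2, transiently transfected with cis-regulated reporter transcription units. Exposure: 24 h. Detection: RT-PCR plus capillary electrophoresis of FAM-labeled fragments. Analysis: bidirectional, DMSO as baseline.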

[10] = ATG_GLI_CIS: Attagene CIS-FACTORIAL HepG2 Assay for human Zinc Finger Protein GLI1 (AID 2282945); conditions: HepG2, Attagene cis-factorial reporter mRNA, GLI element; actives raise or lower the signal
Method in brief: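 HepG2 cells transiently transfected with cis-promoter multiplexed reporter units report endogenous transcription factor activity. After 24 h chemical exposure, reporter mRNA was quantified by RT-PCR, 6-FAM labelling, HpaI digestion and capillary electrophoresis, with bidirectional fitting against DMSO.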

[11] = molecular target: Bile acid receptor (Homo sapiens) (UniProt Q96RI1); experiment: ATG_IR1_CIS: Attagene CIS-FACTORIAL HepG2 Assay for human Nuclear Receptor Subfamily 1 Group H Member 4 (NR1H4), IR1 submotif (AID 2282946); conditions: IR1 reporter transcription, actives raise or lower the signal
Method in brief: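 Readout: reporter transcript levels by RT-PCR with fluorescent capillary electrophoresis, from HepG2 cells transiently transfected with multiplexed cis-regulated reporters and dosed 24 h. Gain- or loss-of-signal fitted versus DMSO negative control.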

[12] = ATG_ISRE_CIS: Attagene CIS-FACTORIAL HepG2 Assay for human Interferon Regulatory Factor 1 (IRF1) binding to an Interferon-Stimulated Response Element (ISRE) (AID 2282948); conditions: HepG2 ISRE cis-reporter (Attagene), mRNA transcription readout; actives raise or lower the signal
Method in brief: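 Multiplexed mRNA reporter readout in human liver HepG2 cells: cis-element-driven reporters transfected, compound added for 24 h, transcripts amplified, fluorescently labelled and sized by capillary electrophoresis; curve fitting bidirectional against DMSO.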

[13] = ATG_M_32_CIS: Attagene CIS-FACTORIAL HepG2 Assay for M32 Transcription Factor (Internal Marker) (AID 2282949); conditions: HepG2 Attagene cis-factorial M32 reporter, mRNA; actives raise or lower the signal;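 also: background control marker of the multiplexed CIS panel rather than a real target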
Method in brief: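 Transient MRTU transfection of HepG2; 24 h compound treatment; TriZol RNA, oligo(dT) RT, reporter PCR, 6-FAM primer extension, HpaI cut, CE. Gain/loss of signal vs DMSO.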

[14] = ATG_M_06_CIS: Attagene CIS-FACTORIAL HepG2 Assay for M06 Transcription Factor (Internal Marker) (AID 2282950); conditions: HepG2 Attagene CIS-FACTORIAL M06 internal marker reporter; actives raise or lower the signal
Method in brief: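 Measured 24 h post-dosing in transiently transfected HepG2 cells, this internal-marker endpoint reports reporter mRNA via RT-PCR with fluorescent primer extension and capillary electrophoresis. DMSO served as negative control and baseline for bidirectional fitting.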

[15] = molecular target: Hypoxia-inducible factor 1-alpha (Homo sapiens) (UniProt Q16665); experiment: ATG_HIF1a_CIS: Attagene CIS-FACTORIAL HepG2 Assay for human Hypoxia Inducible Factor 1 (HIF1A) (AID 2282951); conditions: HepG2 Attagene cis-factorial HIF1a reporter transcription; actives raise or lower the signal
Method in brief: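 Transient MRTU transfection of human HepG2 liver cells, 24 h compound treatment, then total RNA isolation, oligo(dT) reverse transcription, PCR amplification, fluorescent labelling and capillary electrophoresis of reporter fragments. Gain or loss relative to DMSO.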

[16] = molecular target: Hepatocyte nuclear factor 6 (Homo sapiens) (UniProt Q9UBC0); experiment: ATG_HNF6_CIS: Attagene CIS-FACTORIAL HepG2 Assay for human Hepatocyte Nuclear Factor 6 (HNF6) (AID 2282952); conditions: HepG2 Attagene cis-factorial HNF6 reporter transcription; actives raise or lower the signal
Method in brief: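 First, HepG2 cells were transfected with the multiplexed cis reporter library and dosed with chemical for 24 h. Next, RNA was reverse-transcribed, PCR-amplified and fluorescently labelled. Finally, HpaI-digested fragments were read by capillary electrophoresis.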

[17] = molecular target: Heat shock factor protein 1 (Homo sapiens) (UniProt Q00613); experiment: ATG_HSE_CIS: Attagene CIS-FACTORIAL HepG2 Assay for human Heat Shock Transcription Factor 1 (HSE) (AID 2282953); conditions: HepG2 HSE cis-reporter, Attagene RNA transcription; actives raise or lower the signal
Method in brief: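 Reporter mRNA induction in HepG2 is measured 24 h after dosing, using transiently transfected multiplexed cis-regulated reporter units. Signal comes from capillary electrophoresis of labelled RT-PCR products, with DMSO as negative control.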

[18] = ATG_MRE_CIS: Attagene CIS-FACTORIAL HepG2 Assay for human Metal Responsive Element (MRE) (AID 2282954); conditions: HepG2 MRE cis-reporter transcription, Attagene multiplex; actives raise or lower the signal
Method in brief: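 Readout: capillary electrophoresis of 6-FAM-labelled, HpaI-digested RT-PCR reporter products. System: HepG2 cells carrying transient multiplexed cis reporters, dosed 24 h. Analysis: bidirectional fit, DMSO baseline.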

[19] = ATG_GRE_CIS: Attagene CIS-FACTORIAL HepG2 Assay for human Glucocorticoid Response Elements (GRE) (AID 2282947); conditions: HepG2 GRE cis-reporter, Attagene multiplex mRNA; actives raise or lower the signal
Method in brief: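 HepG2, transient cis-reporter transfection, 24 h. Reporter mRNA: RT-PCR then CE, fluorescence. Fit both directions vs DMSO.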

Measured: AC50

Sequence of Hepatocyte nuclear factor 3-beta (Homo sapiens) (Q9Y261 whole entry, looked up): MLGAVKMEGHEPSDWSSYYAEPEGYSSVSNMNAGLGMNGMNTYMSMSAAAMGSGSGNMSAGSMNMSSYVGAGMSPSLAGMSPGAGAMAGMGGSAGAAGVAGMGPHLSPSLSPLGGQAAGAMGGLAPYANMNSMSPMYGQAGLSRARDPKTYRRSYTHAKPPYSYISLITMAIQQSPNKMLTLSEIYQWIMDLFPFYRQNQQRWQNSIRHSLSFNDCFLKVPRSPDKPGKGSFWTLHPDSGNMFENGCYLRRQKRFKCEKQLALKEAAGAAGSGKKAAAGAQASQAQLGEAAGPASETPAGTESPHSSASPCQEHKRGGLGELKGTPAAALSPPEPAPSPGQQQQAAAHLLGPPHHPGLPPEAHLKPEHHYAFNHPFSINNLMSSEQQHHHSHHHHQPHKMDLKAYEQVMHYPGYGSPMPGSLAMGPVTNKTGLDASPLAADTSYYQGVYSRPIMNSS
Sequence of Hypoxia-inducible factor 1-alpha (Homo sapiens) (Q16665 whole entry, looked up, the tested form may be a part): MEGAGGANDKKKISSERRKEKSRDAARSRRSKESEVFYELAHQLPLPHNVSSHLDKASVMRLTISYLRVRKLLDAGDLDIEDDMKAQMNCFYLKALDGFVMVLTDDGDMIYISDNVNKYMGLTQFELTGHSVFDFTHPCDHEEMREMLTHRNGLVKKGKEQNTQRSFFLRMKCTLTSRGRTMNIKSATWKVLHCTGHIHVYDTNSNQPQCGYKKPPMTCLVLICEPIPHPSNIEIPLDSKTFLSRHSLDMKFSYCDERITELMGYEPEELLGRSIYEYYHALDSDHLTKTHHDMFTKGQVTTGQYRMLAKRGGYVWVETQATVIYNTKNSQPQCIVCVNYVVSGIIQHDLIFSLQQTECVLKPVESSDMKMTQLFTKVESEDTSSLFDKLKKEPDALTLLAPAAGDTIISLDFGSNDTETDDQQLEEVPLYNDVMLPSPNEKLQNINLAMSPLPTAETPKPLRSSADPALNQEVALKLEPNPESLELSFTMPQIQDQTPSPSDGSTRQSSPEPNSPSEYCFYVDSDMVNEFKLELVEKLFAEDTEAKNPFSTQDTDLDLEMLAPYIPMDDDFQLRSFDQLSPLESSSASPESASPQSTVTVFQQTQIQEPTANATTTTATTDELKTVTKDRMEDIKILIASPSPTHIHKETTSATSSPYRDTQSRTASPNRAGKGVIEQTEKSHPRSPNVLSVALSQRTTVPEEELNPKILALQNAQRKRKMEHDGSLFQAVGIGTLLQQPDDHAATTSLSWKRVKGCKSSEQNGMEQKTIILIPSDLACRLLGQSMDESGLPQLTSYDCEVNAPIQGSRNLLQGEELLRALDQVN
Sequence of Transcription factor E2F1 (Homo sapiens) (Q01094 whole entry, looked up): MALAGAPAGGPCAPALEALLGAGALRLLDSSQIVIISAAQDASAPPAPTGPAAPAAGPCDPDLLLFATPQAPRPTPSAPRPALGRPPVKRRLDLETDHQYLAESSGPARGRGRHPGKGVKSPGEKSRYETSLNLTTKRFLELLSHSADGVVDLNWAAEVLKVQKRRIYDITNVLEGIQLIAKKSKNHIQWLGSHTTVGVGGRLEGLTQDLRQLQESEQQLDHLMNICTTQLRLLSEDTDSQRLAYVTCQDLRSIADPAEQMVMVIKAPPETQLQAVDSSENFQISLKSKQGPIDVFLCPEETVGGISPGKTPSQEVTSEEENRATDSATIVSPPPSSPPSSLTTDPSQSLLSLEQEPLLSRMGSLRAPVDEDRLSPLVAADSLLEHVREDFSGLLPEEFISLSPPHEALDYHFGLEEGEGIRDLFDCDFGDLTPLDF
Sequence of Heat shock factor protein 1 (Homo sapiens) (Q00613 whole entry, looked up): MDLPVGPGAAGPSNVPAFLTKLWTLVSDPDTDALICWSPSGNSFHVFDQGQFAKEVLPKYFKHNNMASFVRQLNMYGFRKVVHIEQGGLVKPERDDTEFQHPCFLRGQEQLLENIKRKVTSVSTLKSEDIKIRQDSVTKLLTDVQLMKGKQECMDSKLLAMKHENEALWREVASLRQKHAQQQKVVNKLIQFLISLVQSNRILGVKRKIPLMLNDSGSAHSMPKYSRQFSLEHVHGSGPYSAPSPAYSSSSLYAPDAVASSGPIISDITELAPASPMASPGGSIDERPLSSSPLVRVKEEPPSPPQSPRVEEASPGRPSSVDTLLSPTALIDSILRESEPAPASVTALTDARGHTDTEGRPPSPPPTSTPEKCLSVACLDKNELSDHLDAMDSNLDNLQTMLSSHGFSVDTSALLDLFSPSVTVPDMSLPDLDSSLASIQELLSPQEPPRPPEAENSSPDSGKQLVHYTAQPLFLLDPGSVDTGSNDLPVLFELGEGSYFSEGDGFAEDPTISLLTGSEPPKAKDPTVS
Sequence of Hepatocyte nuclear factor 6 (Homo sapiens) (Q9UBC0 whole entry, looked up, the tested form may be a part): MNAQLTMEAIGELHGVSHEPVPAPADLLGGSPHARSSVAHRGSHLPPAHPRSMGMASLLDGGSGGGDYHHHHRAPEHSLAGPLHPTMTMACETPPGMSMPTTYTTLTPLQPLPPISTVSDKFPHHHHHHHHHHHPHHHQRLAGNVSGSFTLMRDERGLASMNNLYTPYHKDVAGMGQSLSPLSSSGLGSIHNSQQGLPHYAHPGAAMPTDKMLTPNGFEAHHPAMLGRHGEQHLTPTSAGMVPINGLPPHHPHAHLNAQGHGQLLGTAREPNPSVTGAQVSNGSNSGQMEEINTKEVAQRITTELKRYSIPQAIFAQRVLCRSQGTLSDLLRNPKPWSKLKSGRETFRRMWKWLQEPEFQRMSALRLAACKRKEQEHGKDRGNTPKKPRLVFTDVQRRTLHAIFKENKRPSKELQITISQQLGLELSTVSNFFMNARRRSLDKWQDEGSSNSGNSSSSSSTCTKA
Sequence of Bile acid receptor (Homo sapiens) (Q96RI1 whole entry, looked up): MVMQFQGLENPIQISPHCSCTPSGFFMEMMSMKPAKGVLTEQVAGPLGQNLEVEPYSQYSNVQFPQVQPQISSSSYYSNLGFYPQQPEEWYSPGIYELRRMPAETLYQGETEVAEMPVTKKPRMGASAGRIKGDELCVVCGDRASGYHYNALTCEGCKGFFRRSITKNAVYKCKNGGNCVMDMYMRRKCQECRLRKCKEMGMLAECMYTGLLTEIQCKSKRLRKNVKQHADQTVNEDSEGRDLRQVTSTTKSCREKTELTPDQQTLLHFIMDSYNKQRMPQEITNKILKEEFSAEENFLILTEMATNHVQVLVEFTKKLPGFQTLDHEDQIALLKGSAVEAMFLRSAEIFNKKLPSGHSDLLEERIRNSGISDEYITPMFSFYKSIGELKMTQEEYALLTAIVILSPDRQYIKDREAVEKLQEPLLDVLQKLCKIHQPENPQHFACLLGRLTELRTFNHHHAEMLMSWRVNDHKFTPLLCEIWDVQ

Cc1oc(-c2ccccc2)nc1CCOc1ccc(C[C@H](Nc2ccccc2C(=O)c2ccccc2)C(=O)O)cc1
active: [4] 17.1 µM | [5] 0.523 nM | [11] 11 µM | [15] 17.6 µM | [17] 17.6 µM | [18] 20.8 µM
not listed: [19]
inactive: all other assays above

Cc1cc(CCN2CCN(c3nsc4ccccc34)CC2)cc2c1NC(=O)CC2(C)C
active: [4] 4.06 µM | [18] 13.3 µM
not listed: [12] | [19]
inactive: all other assays above

CC#C[C@]1(O)CC[C@H]2[C@@H]3CCC4=CC(=O)CCC4=C3[C@@H](c3ccc(N(C)C)cc3)C[C@@]21C
inactive: [1] | [2] | [3] | [5] | [6] | [8] | [9] | [10] | [14] | [16]
active: [4] 9.86 µM [middle of 4 runs] | [6] 8.92 µM | [10] 100 µM and 134 µM | [15] 8.4 µM [middle of 4 runs] | [18] 21.3 µM [middle of 4 runs]

OC1CCCCC1
active: [5] 100000 nM
inactive: [1] | [2] | [3] | [4] | [5] | [6] | [7] | [8] | [9] | [10] | [13] | [14] | [15] | [16] | [17] | [18]

CCCCC(CC)COC(=O)CCCCC(=O)OCc1ccccc1 (centres undefined)
not listed: [7] | [11] | [13] | [19]
inactive: all other assays above

CCC(C)(C)C1CCC(O)CC1 (centres undefined)
not listed: [5] | [7] | [11] | [12] | [19]
inactive: all other assays above

O=c1c(-c2ccc(O)cc2)coc2cc(O)ccc12
active: [5] 410 nM [middle of 4 runs]
not listed: [11] | [15] | [19]
inactive: all other assays above

CC[C@H](C)[C@@H](C(=O)O)n1sc2ccccc2c1=O
not listed: [11] | [12]
inactive: all other assays above
